Experimental data taken from PubChem BioAssay (Tox21).
Several values for one entry are separate records, joined by “and”; a condition that tells them apart may be missing. Equal values may be shown once. Records with an inconclusive call do not appear. Entries that show only a call come without a potency. More than one record can exist for a structure, and the calls need not agree. Activity calls are given as the source filed them. Unless noted, calls come from the whole dose curve; as a rule, active = well fitted curve in the direction sought with a large enough effect in the repeat runs; inconclusive = weak or mixed curves; inactive = no such curve, though single readings can be large; an effect the other way counts as inactive or inconclusive.

How the values were obtained:
[1] = target: Acetylcholinesterase (Homo sapiens) (UniProt P22303); assay: Acetylcholinesterase (AChE) small molecule antagonists: colormetric cell-based qHTS assay (AID 1347395; calls by dose curve; note: nearly all actives have a fitted effect of over 30% in size)
Acetylcholinesterase (Homo sapiens), sequence (P22303 whole entry, looked up): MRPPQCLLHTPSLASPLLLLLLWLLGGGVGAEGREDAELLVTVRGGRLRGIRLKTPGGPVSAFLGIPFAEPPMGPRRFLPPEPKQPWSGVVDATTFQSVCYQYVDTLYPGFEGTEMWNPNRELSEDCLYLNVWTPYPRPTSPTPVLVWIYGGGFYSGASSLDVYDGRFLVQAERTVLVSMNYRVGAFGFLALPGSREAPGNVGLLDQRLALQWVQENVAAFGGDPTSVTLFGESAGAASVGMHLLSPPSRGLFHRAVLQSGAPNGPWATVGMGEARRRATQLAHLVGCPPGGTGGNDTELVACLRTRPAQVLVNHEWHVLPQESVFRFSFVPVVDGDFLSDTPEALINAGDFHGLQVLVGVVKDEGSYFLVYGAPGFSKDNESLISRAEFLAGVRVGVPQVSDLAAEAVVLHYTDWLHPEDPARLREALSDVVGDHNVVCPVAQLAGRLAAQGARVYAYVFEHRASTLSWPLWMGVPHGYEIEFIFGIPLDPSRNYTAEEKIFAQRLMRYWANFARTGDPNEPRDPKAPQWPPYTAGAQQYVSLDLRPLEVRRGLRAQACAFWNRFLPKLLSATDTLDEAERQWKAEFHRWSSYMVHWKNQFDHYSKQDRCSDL
How it was run: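 Endogenous AChE of human neuroblastoma SH-SY5Y cells was measured with an Ellman-type DTNB/acetylthiocholine mix. Compound pretreatment lasted 30 min at 37 C; substrate reaction ran 90 min at 37 C.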

[2] = target: Acetylcholinesterase (Homo sapiens) (UniProt P22303); assay: Acetylcholinesterase (AChE) small molecule antagonists: enzyme-based qHTS assay (AID 1347397; calls by dose curve; note: nearly all actives have a fitted effect of over 55% in size); settings: Potency: AChE enzyme activity inhibition
How it was run: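 Human recombinant acetylcholinesterase; substrate acetylthiocholine; thiocholine quantified with DTNB (colorimetric). Compound preincubation 30 min RT; reaction 10 min RT.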

[3] = target: Acetylcholinesterase (Homo sapiens) (UniProt P22303); assay: Acetylcholinesterase (AChE) small molecule antagonists: fluorescence cell-based qHTS assay (AID 1347398; calls by dose curve; note: nearly all actives have a fitted effect of over 50% in size); settings: Potency: AChE activity
How it was run: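 Thiocholine generated from acetylthiocholine by SH-SY5Y cell AChE is detected with Thiolite Green (Ex/Em 490/520 nm) after 40 min at room temperature, following 30 min compound pretreatment at 37 C.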

[4] = target: Acetylcholinesterase (Homo sapiens) (UniProt P22303); assay: Acetylcholinesterase (AChE) small molecule antagonists: enzyme-based qHTS assay with human liver microsomes (AID 1347399; calls by dose curve; note: nearly all actives have a fitted effect of over 60% in size); settings: Potency: qHTS inhibition
How it was run: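 Recombinant human AChE (50 mU/mL in the enzyme mix) and human liver microsomes (0.25 mg/mL final) were preincubated with compound and NADPH (0.25 mg/mL final) for 30 min at 37 C. Acetylthiocholine/DTNB was then added; thiocholine was read colorimetrically after 10 min at room temperature.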

[5] = target: Cytochrome P450 2C19 (Homo sapiens) (UniProt P33261); assay: Cytochrome P450 Family 2 Subfamily C Member 19 (CYP2C19) small molecule antagonists: luciferase reporter qHTS assay (AID 1671197); note: nearly all actives have a fitted effect of over 65% in size
Cytochrome P450 2C19 (Homo sapiens), sequence (P33261 whole entry, looked up): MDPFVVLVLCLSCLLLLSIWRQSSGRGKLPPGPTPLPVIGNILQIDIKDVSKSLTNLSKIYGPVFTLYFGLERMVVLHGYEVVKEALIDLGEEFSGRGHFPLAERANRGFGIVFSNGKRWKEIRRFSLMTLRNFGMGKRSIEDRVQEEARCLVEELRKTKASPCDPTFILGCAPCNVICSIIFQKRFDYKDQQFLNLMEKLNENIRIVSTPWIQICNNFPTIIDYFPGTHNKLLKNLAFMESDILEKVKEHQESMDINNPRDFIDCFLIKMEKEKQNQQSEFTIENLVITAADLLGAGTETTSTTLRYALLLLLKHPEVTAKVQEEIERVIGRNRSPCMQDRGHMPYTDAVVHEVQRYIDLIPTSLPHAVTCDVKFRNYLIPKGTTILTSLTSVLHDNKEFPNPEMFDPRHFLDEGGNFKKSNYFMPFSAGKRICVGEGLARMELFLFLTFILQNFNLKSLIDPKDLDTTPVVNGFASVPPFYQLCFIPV
How it was run: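 Enzyme-substrate mix with proluciferin substrate (P450-Glo CYP2C19 system) preincubated with compounds 10 min at room temperature; NADPH regeneration solution added, 37C for 1 h; detection reagent stops reaction, luminescence read after 20 min. Ketoconazole positive control.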

[6] = target: Cytochrome P450 2C9 (Homo sapiens) (UniProt P11712); assay: Cytochrome P450 Family 2 Subfamily C Member 9 (CYP2C9) small molecule antagonists: luciferase reporter qHTS assay (AID 1671198); note: nearly all actives have a fitted effect of over 50% in size
Cytochrome P450 2C9 (Homo sapiens), sequence (P11712 whole entry, looked up): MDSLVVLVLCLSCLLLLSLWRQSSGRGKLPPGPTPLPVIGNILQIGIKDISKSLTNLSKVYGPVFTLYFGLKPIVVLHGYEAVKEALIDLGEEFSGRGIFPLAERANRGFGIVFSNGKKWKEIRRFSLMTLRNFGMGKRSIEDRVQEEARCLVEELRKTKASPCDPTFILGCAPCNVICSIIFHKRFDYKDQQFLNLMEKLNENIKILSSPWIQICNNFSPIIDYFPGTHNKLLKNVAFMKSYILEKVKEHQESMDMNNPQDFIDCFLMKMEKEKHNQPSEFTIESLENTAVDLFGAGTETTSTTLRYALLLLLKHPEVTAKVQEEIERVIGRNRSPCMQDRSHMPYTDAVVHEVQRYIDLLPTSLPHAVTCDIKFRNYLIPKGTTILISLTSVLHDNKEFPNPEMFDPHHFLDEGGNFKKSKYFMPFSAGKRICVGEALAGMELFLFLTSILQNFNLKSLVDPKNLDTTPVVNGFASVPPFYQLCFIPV
How it was run: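 CYP2C9 activity was measured with a P450-Glo proluciferin substrate. Enzyme–substrate mix was held with compound for 10 min at room temperature, then NADPH regeneration solution was added for 1 h at 37C. Luciferin product was read as luminescence.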

[7] = target: Cytochrome P450 1A2 (Homo sapiens) (UniProt P05177); assay: Cytochrome P450 Family 1 Subfamily A Member 2 (CYP1A2) small molecule antagonists: luciferase reporter qHTS assay (AID 1671199); note: nearly all actives have a fitted effect of over 50% in size
Cytochrome P450 1A2 (Homo sapiens), sequence (P05177 whole entry, looked up): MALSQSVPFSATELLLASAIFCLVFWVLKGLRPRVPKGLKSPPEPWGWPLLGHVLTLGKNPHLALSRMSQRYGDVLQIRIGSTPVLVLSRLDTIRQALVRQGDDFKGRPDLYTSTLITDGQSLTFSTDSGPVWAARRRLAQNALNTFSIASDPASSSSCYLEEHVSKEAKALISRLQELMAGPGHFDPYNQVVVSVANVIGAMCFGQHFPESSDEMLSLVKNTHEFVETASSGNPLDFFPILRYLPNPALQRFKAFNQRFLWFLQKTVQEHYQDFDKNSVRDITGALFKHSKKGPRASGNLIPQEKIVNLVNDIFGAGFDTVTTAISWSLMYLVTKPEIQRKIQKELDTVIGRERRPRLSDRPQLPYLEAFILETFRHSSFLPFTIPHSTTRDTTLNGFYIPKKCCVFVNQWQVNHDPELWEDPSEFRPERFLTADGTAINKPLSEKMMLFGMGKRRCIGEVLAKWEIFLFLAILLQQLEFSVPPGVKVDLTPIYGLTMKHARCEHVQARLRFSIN
How it was run: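 Signal from luciferin formed by CYP1A2 from a proluciferin substrate is read as luminescence, expressed in relative luminescence units. Compounds sit with enzyme 10 min, NADPH-driven reaction runs 1 h, all at room temperature.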

[8] = target: Voltage-gated inwardly rectifying potassium channel KCNH2 (Homo sapiens) (UniProt Q12809); assay: Human Ether-a-go-go-Related Gene (hERG) channel small molecule antagonists: fluorescence cell-based qHTS assay (AID 1671200); note: nearly all actives have a fitted effect of over 50% in size
Voltage-gated inwardly rectifying potassium channel KCNH2 (Homo sapiens), sequence (Q12809 whole entry, looked up): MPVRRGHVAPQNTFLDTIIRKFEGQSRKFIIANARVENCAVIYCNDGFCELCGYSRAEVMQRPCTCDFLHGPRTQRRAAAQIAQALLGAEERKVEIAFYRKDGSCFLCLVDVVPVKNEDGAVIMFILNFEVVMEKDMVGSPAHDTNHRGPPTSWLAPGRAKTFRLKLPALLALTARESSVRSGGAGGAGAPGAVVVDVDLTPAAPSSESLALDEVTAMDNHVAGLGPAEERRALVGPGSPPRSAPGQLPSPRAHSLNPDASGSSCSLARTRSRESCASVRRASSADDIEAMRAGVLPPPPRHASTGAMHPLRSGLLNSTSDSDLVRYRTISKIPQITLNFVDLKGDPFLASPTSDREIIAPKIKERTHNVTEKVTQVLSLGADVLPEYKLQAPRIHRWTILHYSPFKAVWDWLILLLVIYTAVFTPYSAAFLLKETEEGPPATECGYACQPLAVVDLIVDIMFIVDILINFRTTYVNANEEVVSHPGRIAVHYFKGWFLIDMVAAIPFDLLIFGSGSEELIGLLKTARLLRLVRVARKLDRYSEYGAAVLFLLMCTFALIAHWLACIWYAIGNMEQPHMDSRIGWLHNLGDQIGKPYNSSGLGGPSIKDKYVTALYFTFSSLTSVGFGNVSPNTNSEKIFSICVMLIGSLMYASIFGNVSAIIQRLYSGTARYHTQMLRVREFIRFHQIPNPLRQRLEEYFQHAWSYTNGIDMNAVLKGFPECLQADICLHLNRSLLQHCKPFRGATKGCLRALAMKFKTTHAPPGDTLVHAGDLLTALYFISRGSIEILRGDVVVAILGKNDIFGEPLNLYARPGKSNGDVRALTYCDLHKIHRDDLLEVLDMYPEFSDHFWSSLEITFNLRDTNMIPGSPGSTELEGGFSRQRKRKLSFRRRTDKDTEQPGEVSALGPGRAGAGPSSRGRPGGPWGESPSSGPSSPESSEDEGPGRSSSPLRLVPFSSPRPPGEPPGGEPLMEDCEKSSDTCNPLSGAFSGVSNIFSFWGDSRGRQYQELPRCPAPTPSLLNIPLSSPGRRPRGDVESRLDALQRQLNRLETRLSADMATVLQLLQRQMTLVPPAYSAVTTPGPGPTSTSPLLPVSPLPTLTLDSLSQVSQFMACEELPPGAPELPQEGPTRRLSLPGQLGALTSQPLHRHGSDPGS
How it was run: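 Quantitative HTS in hERG-U2OS cells: thallium entry through the channel reports activity, read as continuous 480/540 nm fluorescence over 2 min after stimulus addition.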

[9] = target: Cytochrome P450 3A4 (Homo sapiens) (UniProt P08684); assay: Cytochrome P450 Family 3 Subfamily A Member 4 (CYP3A4) small molecule antagonists: luciferase reporter qHTS assay (AID 1671201); note: nearly all actives have a fitted effect of over 50% in size
Cytochrome P450 3A4 (Homo sapiens), sequence (P08684 whole entry, looked up): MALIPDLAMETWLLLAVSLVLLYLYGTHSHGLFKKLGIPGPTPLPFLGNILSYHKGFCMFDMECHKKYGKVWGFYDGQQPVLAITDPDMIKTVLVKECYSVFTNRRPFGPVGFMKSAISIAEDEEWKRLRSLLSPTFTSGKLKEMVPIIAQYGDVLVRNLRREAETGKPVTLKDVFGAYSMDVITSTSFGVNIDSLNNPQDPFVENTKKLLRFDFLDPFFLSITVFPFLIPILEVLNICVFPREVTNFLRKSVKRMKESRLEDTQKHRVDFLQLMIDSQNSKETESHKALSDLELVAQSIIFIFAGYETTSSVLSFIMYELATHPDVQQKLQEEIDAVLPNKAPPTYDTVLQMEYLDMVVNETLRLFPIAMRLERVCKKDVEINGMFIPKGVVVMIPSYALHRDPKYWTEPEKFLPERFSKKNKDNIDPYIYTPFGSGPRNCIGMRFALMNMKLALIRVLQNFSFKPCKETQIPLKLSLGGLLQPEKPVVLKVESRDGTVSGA
How it was run: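 Inhibition of CYP3A4 is measured as loss of light: the enzyme converts a proluciferin substrate to luciferin, detected luminescently. Reaction ran 1 h at room temperature with NADPH regeneration after a 10 min compound preincubation.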

[10] = target: Cytochrome P450 2D6 (Homo sapiens) (UniProt P10635); assay: Cytochrome P450 Family 2 Subfamily D Member 6 (CYP2D6) small molecule antagonists: luciferase reporter qHTS assay (AID 1671196); note: nearly all actives have a fitted effect of over 50% in size
Cytochrome P450 2D6 (Homo sapiens), sequence (P10635 whole entry, looked up): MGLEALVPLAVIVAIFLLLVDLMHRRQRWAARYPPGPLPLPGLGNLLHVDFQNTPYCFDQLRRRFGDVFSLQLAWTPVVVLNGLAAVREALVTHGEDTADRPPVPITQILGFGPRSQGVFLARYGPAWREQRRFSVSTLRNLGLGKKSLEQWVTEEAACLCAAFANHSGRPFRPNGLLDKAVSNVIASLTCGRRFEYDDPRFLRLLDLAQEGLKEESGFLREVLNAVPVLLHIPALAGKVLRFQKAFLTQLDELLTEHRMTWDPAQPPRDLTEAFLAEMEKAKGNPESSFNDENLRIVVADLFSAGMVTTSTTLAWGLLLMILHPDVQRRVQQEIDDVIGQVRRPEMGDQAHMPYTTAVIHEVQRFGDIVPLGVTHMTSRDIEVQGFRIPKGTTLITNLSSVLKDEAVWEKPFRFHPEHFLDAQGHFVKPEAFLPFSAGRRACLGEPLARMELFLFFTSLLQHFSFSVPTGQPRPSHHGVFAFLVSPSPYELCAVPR
How it was run: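 Inhibition of CYP2D6 was gauged by loss of luminescence, since light produced tracks the luciferin generated from a proluciferin substrate. A 10 min room-temperature preincubation preceded 1 h NADPH-supported turnover.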
Potency is the fitted concentration of half-maximal effect.

Compound	Potency [1]	Potency [2]	Potency [3]	Potency [4]	Potency [5]	Potency [6]	Potency [7]	Potency [8]	Potency [9]	Potency [10]
COC(=O)C(C)N(C(=O)Cc1ccccc1)c1c(C)cccc1C (stereo unspecified)	inactive	inactive	inactive	inactive	3.56 µM (active)	22.4 µM (active)	inactive	inactive	inactive	
CCBr	inactive	inactive	inactive	inactive	inactive			inactive	inactive	
CC(=O)c1cc2c(cc1C)C(C)(C)C(C)CC2(C)C (stereo unspecified)	inactive	inactive	inactive	inactive				13.8 µM (active)	25.2 µM (active)	inactive
N#CCc1ccccc1	inactive	inactive	inactive	inactive	inactive				inactive	
CCOS(C)(=O)=O	inactive	inactive	inactive	inactive	inactive	inactive	inactive	inactive	inactive	
C=COC(C)=O	inactive	inactive	inactive	inactive	inactive	inactive	41.3 µM (active)	inactive	inactive	
CC(C)(CCl)C(=O)Cl	inactive	inactive	inactive	inactive	inactive	inactive	inactive		inactive	
CS/C(C)=N/OC(=O)N(C)SN(C)C(=O)O/N=C(\C)SC	1.42 µM (active)	5.03 µM (active)	0.71 µM (active)	31.7 µM (active)	71 µM (active)	79.6 µM (active)			inactive	
N#Cc1cc(I)c(O)c(I)c1	inactive	inactive	inactive	inactive				inactive		inactive
Nc1ccc(N=Nc2ccc(-c3ccc(N=Nc4c(S(=O)(=O)O)cc5cc(S(=O)(=O)O)c(N=Nc6ccccc6)c(O)c5c4N)cc3)cc2)c(N)c1	inactive	inactive	inactive	inactive	inactive			inactive		
CCOC(=O)COc1cc(-c2nn(C)c(OC(F)F)c2Cl)c(F)cc1Cl	inactive	inactive	inactive	inactive	31.7 µM (active)		1.78 µM (active)			
CC1(C)[C@H](C=C(Cl)Cl)[C@@H]1C(=O)O[C@@H](C#N)c1cccc(Oc2ccccc2)c1	inactive	inactive	inactive	inactive	7.96 µM (active)	3.56 µM (active)	inactive	inactive	inactive	
c1cc2ccc3cccc4ccc(c1)c2c34	inactive	inactive	inactive	inactive	16.7 µM (active)	74.4 µM (active)	0.564 µM (active)	inactive		
CCC(Br)(CC)C(=O)NC(N)=O	inactive	inactive	inactive	inactive	inactive	inactive	inactive	inactive	inactive	
BrCC(Br)C1CCC(Br)C(Br)C1 (stereo unspecified)	inactive	inactive	inactive	inactive	11.2 µM (active)					
CCOP(=O)(OCC)O/C(=C/Cl)c1ccc(Cl)cc1Cl					1.12 µM (active)	28.3 µM (active)	6.33 µM (active)			39.9 µM (active)
CCC(C)(NC(=O)c1cc(Cl)c(C)c(Cl)c1)C(=O)CCl (stereo unspecified)	inactive	inactive		inactive	25.3 µM (active)	35.8 µM (active)	2.26 µM (active)	43.9 µM (active)	6.37 µM (active)	35.8 µM (active)
CCOP(=S)(OCC)Oc1cc(Cl)c(Br)cc1Cl					0.71 µM (active)	2 µM (active)	3.56 µM (active)	inactive	2.24 µM (active)	inactive
O=S1OC[C@@H]2[C@H](CO1)[C@]1(Cl)C(Cl)=C(Cl)[C@@]2(Cl)C1(Cl)Cl (stereo partly specified)					7.96 µM (active)	39.9 µM (active)	35.6 µM (active)			
O=C(N[C@H](c1ccccc1)[C@@H]1CN2CCC1CC2)c1c(Cl)ccc(C(F)(F)F)c1Cl							inactive	39.5 µM (active)		2.56 µM (active)
CN(N=O)c1ccc([N+](=O)[O-])cc1	63.3 µM (active)	inactive		inactive	35.6 µM (active)		6.33 µM (active)		inactive	
CCOC(=O)C(Cl)C(C)=O (stereo unspecified)		inactive		inactive		inactive	inactive		inactive	inactive
CCCCCC[N+](=O)[O-]								inactive		
COCCOCCO	inactive	inactive	inactive	inactive				inactive		
Nc1nc(=S)[nH][nH]1	inactive	inactive		inactive	25.2 µM (active)	31.7 µM (active)		inactive	inactive	44.8 µM (active)
CCC(COC(=O)c1cc(OC)c(OC)c(OC)c1)(c1ccccc1)N(C)C (stereo unspecified)	inactive	inactive		inactive	24.5 µM (active)	15.5 µM (active)	inactive			0.55 µM (active)

Compound	Potency [1]	Potency [2]	Potency [3]	Potency [4]	Potency [5]	Potency [6]	Potency [7]	Potency [8]	Potency [9]	Potency [10]
II	inactive		inactive	inactive	56.4 µM (active)	31.7 µM (active)	71 µM (active)	inactive		28.3 µM (active)
Cl/C=C\C[N+]12CN3CN(CN(C3)C1)C2		inactive	inactive	inactive	inactive	inactive	inactive	inactive		71 µM (active)
CCOP(=O)(OCC)Oc1ccc([N+](=O)[O-])cc1					1.61 µM (active) and 1.78 µM (active)	64 µM (active)	32.1 µM (active) and 31.7 µM (active)	inactive	inactive	1.61 µM (active) and 1.59 µM (active)
O=C1C(=O)c2cccc3cccc1c23	inactive	inactive		inactive	39.9 µM (active)		8.93 µM (active)	inactive	inactive	
COc1c(C(C)(C)C)cc([N+](=O)[O-])c(C)c1[N+](=O)[O-]		inactive		inactive	28.1 µM (active)		1.77 µM (active)		inactive	
c1ccc(C2CC2)c(OCC2=NCCN2)c1		inactive	inactive	inactive	inactive			inactive	inactive	4.36 µM (active)
CCCN(CCC)c1c([N+](=O)[O-])cc(S(C)(=O)=O)cc1[N+](=O)[O-]		inactive	inactive	inactive		28.3 µM (active)	inactive	inactive	20 µM (active)	
CN(C)c1ccc(N(C)C)cc1	40 µM (active)		40 µM (active)	inactive	7.99 µM (active)	20.1 µM (active)	40 µM (active)	inactive	35.7 µM (active)	20.1 µM (active)
C#CCOC(C(=O)OCCN(C)C)(c1ccccc1)c1ccccc1					1.95 µM (active)	2.19 µM (active)	inactive			3.47 µM (active)
O=C1CN=C(c2ccccc2)c2cc(Cl)ccc2N1CC1CC1	inactive		29.7 µM (active)	inactive	6.64 µM (active)	26.4 µM (active)				
CCCCc1c(C)nc(NCC)nc1OS(=O)(=O)N(C)C	inactive	inactive		inactive	79.6 µM (active)	31.7 µM (active)	12.6 µM (active)		12.6 µM (active)	
OCCCBr		inactive	inactive	inactive	3.99 µM (active)		61.8 µM (active)			
CCOP(=S)(Oc1ccc([N+](=O)[O-])cc1)c1ccccc1 (stereo unspecified)	inactive	inactive	inactive		0.159 µM (active)	0.564 µM (active)	5.64 µM (active)		1.59 µM (active)	
CCOP(=S)(OCC)SCSCC	63.3 µM (active)	inactive		inactive	20 µM (active)		22.4 µM (active)		6.33 µM (active)	
Clc1ccc(C2(Cn3cncn3)CC(Br)CO2)c(Cl)c1 (stereo unspecified)	inactive	inactive		inactive	0.177 µM (active)	5 µM (active)	31.5 µM (active)		0.126 µM (active)	31.5 µM (active)
CC(C)N(C(=O)COc1nnc(C(F)(F)F)s1)c1ccc(F)cc1	39.9 µM (active)	inactive		inactive	1 µM (active)	35.6 µM (active)	39.9 µM (active)		inactive	inactive
CCn1cc[n+](C)c1					inactive and 40.3 µM (active) and 79.5 µM (active)	inactive and 32 µM (active)	35.5 µM (active) and inactive and 39 µM (active)	inactive and 24.8 µM (active)	inactive	inactive and 507 nM (active) and 34.7 µM (active)
C=CC(=O)OC								inactive		
NCCCNCCCN								inactive		
COP(=S)(OC)Oc1cc(Cl)c(I)cc1Cl	inactive	inactive		inactive	2.24 µM (active)	3.99 µM (active)	12.6 µM (active)		20 µM (active)	inactive
CCOC(=O)[C@]1(c2ccccc2)Oc2ccccc2[C@@H]1N	79.6 µM (active)			inactive	35.6 µM (active)		63.3 µM (active)	3.09 µM (active)		0.2 µM (active)
CN1[C@@H]2CC[C@H]1CC(OC(=O)c1cc(Cl)cc(Cl)c1)C2 (stereo partly specified)		inactive	inactive	inactive	inactive	inactive		7.56 µM (active)		0.055 µM (active)
C[C@@H]1CC[C@H]2[C@@H](C)C(=O)O[C@@H]3O[C@@]4(C)CC[C@@H]1[C@]32OO4								inactive		
COP(=S)(Oc1cc(Cl)c(Br)cc1Cl)c1ccccc1 (stereo unspecified)	63.3 µM (active)			8.94 µM (active)	0.224 µM (active)		15.9 µM (active)	inactive		
O=[N+]([O-])c1ccccc1CCl	inactive	inactive	inactive	inactive					inactive	
